Experiments:
Settings in all cases: concentration: 1 μM, replicates: in singlicate; n = 1
LRRK2 = test system: LRRK2
LTK = test system: LTK
LYN = test system: LYN
LZK = test system: T1, LZK
T1 construct: gene MAP3K13

MAK = test system: MAK
MAP3K15 = test system: MAP3K15
MAP3K1 = test system: MAP3K1
MAP3K2 = test system: MAP3K2
MAP3K3 = test system: MAP3K3
MAP3K4 = test system: MAP3K4
MAP4K2 = test system: MAP4K2
MAP4K3 = test system: MAP4K3
MAP4K4 = test system: MAP4K4
MAP4K5 = test system: MAP4K5
MAPKAPK2 = test system: MAPKAPK2
MAPKAPK5 = test system: MAPKAPK5
MARK1 = test system: MARK1
MARK2 = test system: MARK2
MARK3 = test system: MARK3
MARK4 = test system: MARK4
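Note: KINOMEscan kinase panel screen.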

## Cn1cncc1-c1cc2c(Nc3ccc(OCc4ccccc4)cc3)ncnc2cn1 [GW281179]
LRRK2
  %Inh: 10%
LTK
  %Inh: 4%
LYN
  %Inh: 0%
LZK
  %Inh: 0%
MAK
  %Inh: 19%
MAP3K15
  %Inh: 0%
MAP3K1
  %Inh: 0%
MAP3K2
  %Inh: 0%
MAP3K3
  %Inh: 0%
MAP3K4
  %Inh: 15%
MAP4K2
  %Inh: 0%
MAP4K3
  %Inh: 0%
MAP4K4
  %Inh: 1%
MAP4K5
  %Inh: 0%
MAPKAPK2
  %Inh: 24%
MAPKAPK5
  %Inh: 0%
MARK1
  %Inh: 0%
MARK2
  %Inh: 0%
MARK3
  %Inh: 0%
MARK4
  %Inh: 11%

## O=C(Nc1n[nH]c2nc(-c3cccs3)c(Br)cc12)C1CC1 [SB-735297]
LRRK2
  %Inh: 0%
LTK
  %Inh: 0%
LYN
  %Inh: 15%
LZK
  %Inh: 0%
MAK
  %Inh: 34%
MAP3K15
  %Inh: 41%
MAP3K1
  %Inh: 12%
MAP3K2
  %Inh: 7%
MAP3K3
  %Inh: 36%
MAP3K4
  %Inh: 19%
MAP4K2
  %Inh: 0%
MAP4K3
  %Inh: 0%
MAP4K4
  %Inh: 0%
MAP4K5
  %Inh: 0%
MAPKAPK2
  %Inh: 0%
MAPKAPK5
  %Inh: 10%
MARK1
  %Inh: 1%
MARK2
  %Inh: 0%
MARK3
  %Inh: 20%
MARK4
  %Inh: 6%

## CNCc1ccc2nc(NC(=O)c3ccc(C(C)(C)C)cc3)cn2c1
LRRK2
  %Inh: 10%
LTK
  %Inh: 12%
LYN
  %Inh: 0%
LZK
  %Inh: 0%
MAK
  %Inh: 15%
MAP3K15
  %Inh: 98.9%
MAP3K1
  %Inh: 19%
MAP3K2
  %Inh: 21%
MAP3K3
  %Inh: 0%
MAP3K4
  %Inh: 4%
MAP4K2
  %Inh: 22%
MAP4K3
  %Inh: 0%
MAP4K4
  %Inh: 0%
MAP4K5
  %Inh: 0%
MAPKAPK2
  %Inh: 0%
MAPKAPK5
  %Inh: 5%
MARK1
  %Inh: 0%
MARK2
  %Inh: 0%
MARK3
  %Inh: 9%
MARK4
  %Inh: 4%

## Cn1cnc2c(N)ncnc21 [SKF-97623]
LRRK2
  %Inh: 0%
LTK
  %Inh: 0%
LYN
  %Inh: 0%
LZK
  %Inh: 2%
MAK
  %Inh: 0%
MAP3K15
  %Inh: 0%
MAP3K1
  %Inh: 0%
MAP3K2
  %Inh: 0%
MAP3K3
  %Inh: 0%
MAP3K4
  %Inh: 0%
MAP4K2
  %Inh: 0%
MAP4K3
  %Inh: 14%
MAP4K4
  %Inh: 0%
MAP4K5
  %Inh: 13%
MAPKAPK2
  %Inh: 25%
MAPKAPK5
  %Inh: 0%
MARK1
  %Inh: 0%
MARK2
  %Inh: 0%
MARK3
  %Inh: 0%
MARK4
  %Inh: 0%

## COC(=O)C(Cc1ccccc1)NC(=O)NC1CCN(c2ccnc(Nc3ccc(F)cc3)n2)C1 (centres unmarked) [GSK1379714]
LRRK2
  %Inh: 0%
LTK
  %Inh: 0%
LYN
  %Inh: 22%
LZK
  %Inh: 23%
MAK
  %Inh: 35%
MAP3K15
  %Inh: 0%
MAP3K1
  %Inh: 0%
MAP3K2
  %Inh: 0%
MAP3K3
  %Inh: 0%
MAP3K4
  %Inh: 0%
MAP4K2
  %Inh: 0%
MAP4K3
  %Inh: 0%
MAP4K4
  %Inh: 9%
MAP4K5
  %Inh: 3%
MAPKAPK2
  %Inh: 21%
MAPKAPK5
  %Inh: 0%
MARK1
  %Inh: 0%
MARK2
  %Inh: 8%
MARK3
  %Inh: 0%
MARK4
  %Inh: 4%

## COc1cc2ncnc(Nc3cccc(Br)c3)c2cc1OC.Cl [GI230329]
LRRK2
  %Inh: 0%
LTK
  %Inh: 0%
LYN
  %Inh: 67%
LZK
  %Inh: 38%
MAK
  %Inh: 34%
MAP3K15
  %Inh: 0%
MAP3K1
  %Inh: 2%
MAP3K2
  %Inh: 33%
MAP3K3
  %Inh: 29%
MAP3K4
  %Inh: 4%
MAP4K2
  %Inh: 0%
MAP4K3
  %Inh: 0%
MAP4K4
  %Inh: 0%
MAP4K5
  %Inh: 0%
MAPKAPK2
  %Inh: 0%
MAPKAPK5
  %Inh: 0%
MARK1
  %Inh: 0%
MARK2
  %Inh: 0%
MARK3
  %Inh: 0%
MARK4
  %Inh: 5%

## O=C(Nc1n[nH]c2nc(-c3cccs3)c(Br)cc12)C1CCCC1 [SB-743341]
LRRK2
  %Inh: 28%
LTK
  %Inh: 17%
LYN
  %Inh: 0%
LZK
  %Inh: 36%
MAK
  %Inh: 77%
MAP3K15
  %Inh: 32%
MAP3K1
  %Inh: 49%
MAP3K2
  %Inh: 5%
MAP3K3
  %Inh: 28%
MAP3K4
  %Inh: 0%
MAP4K2
  %Inh: 0%
MAP4K3
  %Inh: 0%
MAP4K4
  %Inh: 0%
MAP4K5
  %Inh: 0%
MAPKAPK2
  %Inh: 5%
MAPKAPK5
  %Inh: 17%
MARK1
  %Inh: 22%
MARK2
  %Inh: 8%
MARK3
  %Inh: 2%
MARK4
  %Inh: 19%

## CCn1c(-c2ccccc2)nc2cnccc21 [SB-733416]
LRRK2
  %Inh: 51%
LTK
  %Inh: 0%
LYN
  %Inh: 0%
LZK
  %Inh: 0%
MAK
  %Inh: 11%
MAP3K15
  %Inh: 22%
MAP3K1
  %Inh: 14%
MAP3K2
  %Inh: 2%
MAP3K3
  %Inh: 0%
MAP3K4
  %Inh: 0%
MAP4K2
  %Inh: 0%
MAP4K3
  %Inh: 9%
MAP4K4
  %Inh: 18%
MAP4K5
  %Inh: 8%
MAPKAPK2
  %Inh: 34%
MAPKAPK5
  %Inh: 0%
MARK1
  %Inh: 13%
MARK2
  %Inh: 0%
MARK3
  %Inh: 10%
MARK4
  %Inh: 26%

## CNC(=O)c1ccc(C)c(-n2c(C)cc(OCc3ccc(F)cc3F)c(Br)c2=O)c1
LRRK2
  %Inh: 0%
LTK
  %Inh: 0%
LYN
  %Inh: 1%
LZK
  %Inh: 0%
MAK
  %Inh: 0%
MAP3K15
  %Inh: 0%
MAP3K1
  %Inh: 0%
MAP3K2
  %Inh: 0%
MAP3K3
  %Inh: 0%
MAP3K4
  %Inh: 6%
MAP4K2
  %Inh: 0%
MAP4K3
  %Inh: 0%
MAP4K4
  %Inh: 0%
MAP4K5
  %Inh: 0%
MAPKAPK2
  %Inh: 0%
MAPKAPK5
  %Inh: 0%
MARK1
  %Inh: 0%
MARK2
  %Inh: 1%
MARK3
  %Inh: 0%
MARK4
  %Inh: 0%

## O=C(Nc1n[nH]c2cc(-c3ccsc3)ccc12)C1CC1 [SB-732932]
LRRK2
  %Inh: 0%
LTK
  %Inh: 0%
LYN
  %Inh: 4%
LZK
  %Inh: 52%
MAK
  %Inh: 41%
MAP3K15
  %Inh: 45%
MAP3K1
  %Inh: 23%
MAP3K2
  %Inh: 17%
MAP3K3
  %Inh: 5%
MAP3K4
  %Inh: 5%
MAP4K2
  %Inh: 25%
MAP4K3
  %Inh: 0%
MAP4K4
  %Inh: 18%
MAP4K5
  %Inh: 2%
MAPKAPK2
  %Inh: 0%
MAPKAPK5
  %Inh: 24%
MARK1
  %Inh: 0%
MARK2
  %Inh: 24%
MARK3
  %Inh: 0%
MARK4
  %Inh: 12%

From publication PMC5540273 (PLoS ONE, 2017)
